A selection: hits, their analogues and other compounds. The true share with any hit is near 7.3%.
VACV mCherry inh: inhibitors of vaccinia virus infection (mCherry reporter signal). Vaccinia virus mCherry reporter infection, fluorescence. Potency, µM (top dose mostly 36.5 µM), without a hit: at the highest dose activity change, negative = inhibition, most hits filed as inhibitors. 310,000 compounds, 0.63% hits. AID 720579; calls by dose curve; tested in A549 cells; further: potency means the concentration at half of the fitted maximal effect; nearly all actives have a fitted effect of over 35% in size
HCMV antiviral: blocks human cytomegalovirus replication. 410,000 compounds, 4.5% hits. AID 1259415. activity change, negative = inhibition, % at 57.5 µM. HFF cells, HCMV-luciferase reporter, 72 h; stronger effect = lower value; in the data active means activity change below about -60%; inconclusive means no clear call, values can overlap the other calls; inactive means above about -39%
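Compounds were evaluated in HFFs infected with an HCMV luciferase reporter virus (MOI 1 PFU/cell). Luciferase in lysates collected 72 h post infection served as the replication measure.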
HCV inh: inhibitors of hepatitis C virus infection; Huh7.5.1 HCVcc-Cre infection, luciferase reporter, 44 h; Potency, µM (top dose mostly 41.8 µM), without a hit: top-dose activity change, negative = inhibition, usual class: inhibitors; 340,000 compounds, 3.4% hits; active means well fitted inhibition curve with a large enough effect; inconclusive means small, poorly fitted or top-dose-only effect, or another doubt; inactive means no such curve, though single readings can be large or run the other way; further: potency means the concentration at half of the fitted maximal effect
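A cell-based infection assay in which seeded cells (1,000 per well) receive test compound after 4 h, are inoculated with HCVcc-Cre at approximately 0.5 moi, and are incubated 44 h before luminescence detection.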
Vaccinia Venus: inhibitors of vaccinia virus (Venus reporter). Vaccinia virus Venus reporter expression, fluorescence. Potency, µM (top dose mostly 36.5 µM), for the others: at the top dose activity change, negative = inhibition, actives largely listed as inhibitors. 330,000 compounds, 0.46% hits; calls by dose curve; tested in A549 cells; further: potency means the concentration at half of the fitted maximal effect; nearly all actives have a fitted effect of over 30% in size
FMDV antiviral: blocks foot and mouth disease virus | FMDV antiviral cell-based qHTS | Potency, µM (highest dose often 57.9 µM), for the others: at the highest dose activity change, negative = inhibition, most hits filed as inhibitors | 410,000 compounds, 1.2% hits | AID 1159524; calls by dose curve; tested in HEK293T cells; further: read-out not given here; potency means the concentration at half of the fitted maximal effect; nearly all actives have a fitted effect of over 45% in size
An asterisk follows results filed as active. On the % scale 0 is the no-effect control and ±100 the full control effect.

How did Cc1c(C(=O)Nc2ccc3nc(N4CCOCC4)sc3c2)oc2ccccc12 do in these assays?
HCMV antiviral: 0; HCV inh: 11µM*; FMDV antiviral: inconclusive

How did Cc1ccc(C(=O)N(Cc2cc3cccc(C)c3nc2N(C)C)CC2CCCO2)cc1 (configuration not stated) do in these assays?
VACV mCherry inh: -3%; Vaccinia Venus: 0%; FMDV antiviral: -5%

How did O=C(CN1C(=O)CCC1=O)c1ccc(-c2ccccc2)cc1 do in these assays?
VACV mCherry inh: inactive; HCMV antiviral: -28; HCV inh: 28%; Vaccinia Venus: -10%; FMDV antiviral: 22%

How did COc1ccccc1OC(C)C(=O)Nc1ccc(-c2nc3ccccc3s2)cc1 (configuration not stated) do in these assays?
VACV mCherry inh: inactive; HCMV antiviral: -17; Vaccinia Venus: -8%; FMDV antiviral: 14%

Results for COc1ccc2c3n(nc2c1)C(C)CN=C3c1ccc(Cl)cc1 (configuration not stated) ?
HCMV antiviral: 35

How did CCN(CC)CCCOC(=O)C(c1ccccc1)c1ccccc1 do in these assays?
VACV mCherry inh: -6%; HCMV antiviral: -27; HCV inh: 0.56µM*; Vaccinia Venus: -8%; FMDV antiviral: -20%

What do the screens show for `COC(=O)c1cc(NC(=O)c2ccc(Cn3cc(Cl)cn3)o2)cc(C(=O)OC)c1`?
VACV mCherry inh: -12%; HCMV antiviral: -32; HCV inh: inconclusive; Vaccinia Venus: -2%; FMDV antiviral: inconclusive

How did O=C(CCCN1C(=O)c2ccccc2C1=O)NCc1ccco1 do in these assays?
HCMV antiviral: -4; HCV inh: -4%; Vaccinia Venus: -11%; FMDV antiviral: -11%

What do the screens show for `CCC(=O)NC(c1ccc(C)cc1)c1cc(Cl)c2cccnc2c1O` (configuration not stated)?
FMDV antiviral: -21%

Results for COc1ccc(OC)c(NC(=O)Cn2c(=O)n(-c3ccc(Cl)cc3)c(=O)c3c(C)c(C)sc32)c1 ?
VACV mCherry inh: inconclusive; HCMV antiviral: 3; Vaccinia Venus: inconclusive; FMDV antiviral: -19%

How did CC(C)c1ccccc1NC(=O)Nc1nnc([C@H]2C[C@H](O)[C@@H](CO)O2)s1 do in these assays?
VACV mCherry inh: 34%; HCMV antiviral: -15; Vaccinia Venus: -5%; FMDV antiviral: -7%

How did CCNc1ncc2nc(-c3cc(F)cc(F)c3)c(=O)n(CCC#N)c2n1 do in these assays?
FMDV antiviral: -10%

What do the screens show for `Cc1nnsc1C(=O)NC1CCCc2c1cnn2-c1ccccc1F` (configuration not stated)?
VACV mCherry inh: -3%; HCMV antiviral: -87*; HCV inh: inconclusive; Vaccinia Venus: -15%; FMDV antiviral: inconclusive

How did COc1ccc2nc(C)cc(N3CCN(c4ccccc4)CC3)c2c1 do in these assays?
VACV mCherry inh: -20%; HCMV antiviral: -16; HCV inh: 22µM*; Vaccinia Venus: -3%; FMDV antiviral: -27%

How did Cc1ccccc1NC(=O)N1CCCC(c2nc(-c3ccc(F)cc3)no2)C1 (configuration not stated) do in these assays?
HCMV antiviral: 2; HCV inh: inconclusive; FMDV antiviral: -7%

How did COc1cccc2c(=O)cc(C)n(CC(=O)Nc3ccc(C)c(C)c3)c12 do in these assays?
HCMV antiviral: -17; HCV inh: 5µM*; Vaccinia Venus: inconclusive; FMDV antiviral: inconclusive

How did Cc1ccc(C)c(N2CCN(C(=O)CCS(=O)(=O)c3cc(Br)cc4c3N(C(=O)C3CC3)CC4)CC2)c1 do in these assays?
VACV mCherry inh: -12%; HCMV antiviral: -23; Vaccinia Venus: -10%; FMDV antiviral: -10%

How did O=C(OCc1nnc(-c2ccc([N+](=O)[O-])cc2)o1)c1ccc(F)c(S(=O)(=O)N2CCOCC2)c1 do in these assays?
VACV mCherry inh: -5%; HCMV antiviral: -67*; HCV inh: -4%; Vaccinia Venus: -3%; FMDV antiviral: -13%

How did Cc1ccc(Sc2ccc(C(=O)N3CCOCC3)cc2[N+](=O)[O-])cc1 do in these assays?
HCMV antiviral: -75*; HCV inh: -14%; FMDV antiviral: -22%

How did COc1ccc(C2Nc3ccccc3C(=O)N2c2ccc(Cl)cc2)cc1COc1ccc(NC(C)=O)cc1 (configuration not stated) do in these assays?
VACV mCherry inh: -3%; Vaccinia Venus: -8%

How did Cc1n[nH]c2c([N+](=O)[O-])c(=O)[nH]c(=O)n12 do in these assays?
VACV mCherry inh: -8%; HCMV antiviral: -71*; HCV inh: -4%; Vaccinia Venus: -6%; FMDV antiviral: 2%

How did O=C1Nc2ccccc2O/C1=C\c1c(F)cccc1Cl do in these assays?
VACV mCherry inh: -8%; HCMV antiviral: 25; HCV inh: 10µM*; Vaccinia Venus: -24%; FMDV antiviral: 10%

Results for CC[C@]12c3[nH]c4cc(-c5ccco5)ccc4c3CCN1C(=O)[C@@H](CC(=O)NCc1cccc(C(F)(F)F)c1)C[C@@H]2C(=O)N1CCN(C(=O)c2ccco2)CC1 ?
VACV mCherry inh: 13µM*; HCMV antiviral: -3; HCV inh: inconclusive; Vaccinia Venus: inconclusive; FMDV antiviral: inconclusive

What do the screens show for `CCN(CC)c1nn2c(=O)c(C(=O)NCCc3ccc(C)cc3)cnc2s1`?
VACV mCherry inh: -8%; HCMV antiviral: -64*; Vaccinia Venus: -13%; FMDV antiviral: inconclusive

What do the screens show for `CC(C)(C)CC(C)(C)NC(=O)C(Nc1ccccc1)c1ccccc1F` (configuration not stated)?
HCMV antiviral: 48

Screens deposited in PubChem BioAssay by National Center for Advancing Translational Sciences (NCATS).
